These results are taken from PubChem BioAssay (NCI).

About 83,000 compounds went through this panel and 20% of them were active in at least one assay; those are over-represented in the sample as a whole.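 How to read the values: 0–100, growth inhibition (40 = 60% inhibited); 0, no net growth; -100 to 0, cell death (-40 = 40% of starting cells died; -100 = all dead).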 Unmarked numbers belong to inactive results. Calls of active or inactive are those of the source. The calls were made as follows: active = growth percent below 10; inactive = the rest.

Assay in all cases: NCI-60 one-dose screen, 48 h (100 = growth as untreated, 0 = no growth, -100 = all killed)
Assay [1] relates to A549/ATCC NSCLC. The settings on record: 10 µM unless noted.
For assay [2], the system named is K-562 leukemia. The settings on record: 10 µM unless noted.
Assay [3] concerns SF-295 CNS. To be noted: 10 µM unless noted.
The subject of assay [4] is SF-539 CNS. To be noted: 10 µM unless noted.
Assay [5] deals with UACC-257 melanoma. To be noted: 10 µM unless noted.
In assay [6] the test system is HCT-15 colon. The settings on record: 10 µM.
The subject of assay [7] is HT29 colon. The settings on record: 10 µM unless noted.
Assay [8] deals with SNB-75 CNS. The settings on record: 10 µM unless noted.
Assay [9] has as its system PC-3 prostate. To be noted: 10 µM unless noted.
Assay [10] relates to SK-MEL-5 melanoma. The settings on record: 10 µM unless noted.
In assay [11] the test system is SK-MEL-2 melanoma. To be noted: 10 µM unless noted.
Assay [12] has as its system ACHN renal. The settings on record: 10 µM unless noted.
The test system of assay [13] is A498 renal. To be noted: 10 µM unless noted.
Assay [14] deals with HL-60(TB) leukemia. The settings on record: 10 µM unless noted.
Assay [15] deals with OVCAR-8 ovarian. To be noted: 10 µM unless noted.
For assay [16], the system named is OVCAR-4 ovarian. To be noted: 10 µM unless noted.
In assay [17] the test system is IGROV1 ovarian. To be noted: 10 µM.
For assay [18], the system named is HS 578T breast. The settings on record: 10 µM unless noted.
The subject of assay [19] is HCC-2998 colon. To be noted: 10 µM unless noted.
For assay [20], the system named is T-47D breast. The settings on record: 10 µM unless noted.

With `O=C1NC(=O)C(Cc2ccccc2)(Cc2ccccc2)C(=O)N1`, the growth in assay [1] is 104%; in [2] it was 86.7%; in assay [3] it was 105%; in assay [4] it was 110%; in [5], 108%; in assay [6], 108%. The growth in [7] was 104%; in [8], 89.3%; in assay [9], 105%; in assay [10], 109%; in [11], 104%; in assay [12] it was 114%. For the same molecule, the growth in assay [13] is 104%; in assay [14], 89.4%; in assay [15], 106%; in assay [16], 95.7%; in assay [17], 114%; in assay [18] it was 109%. In addition, in assay [19], the growth is 104%.

Regarding `C[C@]12CC[C@H]3[C@@H](C[C@@H]4N=C(c5ccc(O)cc5)S[C@@]45C[C@H](O)CC[C@]35C)[C@@H]1CC[C@@H]2O`, the growth in [1] is 52.1%; in assay [2], 13.9%; in assay [3], -36.2% (active); in assay [4] it was 8.02% (active); in [5], 66.2%; in assay [6] it was 29.5%. Further, the growth in assay [7] was 19.9%; in [8] it was 26.4%; in assay [9] it was 49.5%; in [10], 72%; in [11], 44.9%; in assay [12], 46%. For the same molecule, the growth in assay [13] was 49.4%; in [14], 22.7%; in assay [15], 74.2%; in [16], 81.8%; in assay [17], 80.7%; in assay [18], 4.16% (active). Also, the growth in assay [20] is 67.7%; in assay [19], 95.3%.

Take `Cc1ccc(N)cc1[As]=[As]c1cc(N)ccc1C` (stereo unspecified): the growth in assay [1] was 69.8%; in assay [2] it was -5.72% (active); in assay [3], 73.2%; in assay [4], -94.5% (active); in [5], -97.3% (active); in assay [6], -68.5% (active). For the same molecule, the growth in assay [7] was -84.6% (active); in assay [8] it was -99.6% (active); in [9], -89.9% (active); in [10], -87.2% (active); in assay [12] it was -91.6% (active); in [13], -26.3% (active). Moreover, the growth in [14] was -43.9% (active); in assay [15], -95.3% (active); in assay [16], -83.1% (active); in [17], -90.8% (active); in assay [20], -41.9% (active); in [19] it was -73.8% (active).

As to `C[CH2][Sn]([CH2]C)([CH2]C)[NH]S(=O)(=O)c1ccc(C)cc1`, the growth is 102% in [1]; 116% in assay [2]; 104% in assay [3]; 105% in [5]; 96.5% in [6]; 116% in assay [7]. For the same molecule, the growth was 94.6% in [8]; 111% in assay [9]; 110% in [10]; 119% in assay [11]; 68% in [13]; 104% in assay [14]. The growth in assay [15] is 104%; in assay [16], 103%; in assay [17], 111%; in assay [18], 89.4%; in assay [20] it was 100%; in [19], 99.9%.

`CNc1ccc(C(=O)CC(O)CCC(C)C2OC(=O)CC(O)CC(=O)CC(O)CC(O)CC(O)CC(O)CC3(O)CC(O)C(C(=O)OC)C(CC(O[C@@H]4O[C@H](C)[C@@H](O)[C@H](N)[C@@H]4O)/C=C/C=C/C=C/C=C/C=C/C=C/C=C/C2C)O3)cc1` (stereo partly specified): the growth in assay [1] is -65% (active); in assay [2], 34.5%; in assay [3], 20.2%; in assay [4] it was 72.4%; in assay [5] it was -79.7% (active); in [6], 41.8%. Further, the growth was -21.2% (active) in assay [7]; 42.6% in [8]; 15% in [9]; 2.72% (active) in assay [10]; -8.57% (active) in assay [11]; -79.5% (active) in [12]. Besides, the growth in assay [13] was -54.2% (active); in assay [15] it was -22.3% (active); in [16], -10.5% (active); in [17] it was 3.21% (active); in [18] it was 6.91% (active); in assay [20] it was -2.05% (active). In assay [19], the growth was -43.9% (active).

Take `[Br][Pb]([c]1ccccc1)([c]1ccccc1)[c]1ccccc1`: the growth was -99.2% (active) in assay [1]; -46.7% (active) in [2]; -90.6% (active) in [4]; -99% (active) in [5]; -77.8% (active) in [6]; -73.4% (active) in assay [7]. Further, the growth in [8] was -100% (active); in assay [9], -80.6% (active); in [10], -100% (active); in assay [11], -96.6% (active); in [12], -92.8% (active); in [13] it was -100% (active). Further, the growth in assay [14] is -39.9% (active); in assay [15] it was -100% (active); in assay [16], -100% (active); in assay [17] it was -50.9% (active); in assay [18], -35.6% (active); in [20], -72% (active). The growth in [19] is -94.6% (active).

`CC(N)Cc1ccc(O)cc1` (stereo unspecified): the growth in [1] is 103%; in assay [2], 94.8%; in [3], 118%; in [4], 117%; in assay [5] it was 94.6%; in assay [6] it was 113%. For the same molecule, the growth in assay [7] is 98.4%; in assay [8], 107%; in [9], 98.8%; in [10] it was 103%; in assay [11], 94.8%; in [12] it was 108%. The growth was 80.7% in [13]; 90.2% in assay [14]; 101% in assay [15]; 124% in assay [16]; 111% in assay [17]; 103% in assay [18]. The growth in assay [20] is 98.3%; in assay [19], 111%.

For the molecule `CN=C(NN)NN`, the growth in [1] is 96.2%; in [2] it was 113%; in [3] it was 102%; in assay [4] it was 104%; in assay [5], 109%; in [6], 104%. Besides, the growth is 106% in assay [7]; 98% in [8]; 93.3% in assay [9]; 107% in assay [10]; 109% in [11]; 108% in [12]. Further, the growth in assay [13] was 92.4%; in [14] it was 119%; in [15] it was 99.3%; in [16], 117%; in assay [17], 112%; in assay [18], 102%. For the same molecule, the growth in assay [20] is 106%; in [19] it was 103%.

For `CC(C)CCC[C@@H](C)[C@H]1CC[C@H]2[C@@H]3CC=C4C[C@@H](OC(=O)Cc5ccc(N(CCCl)CCCl)cc5)CC[C@]4(C)[C@H]3CC[C@]12C`, the growth in assay [1] is 112%; in assay [2], 90.4%; in assay [3] it was 119%; in assay [4], 94.1%; in assay [5], 103%; in assay [6] it was 108%. The growth in [7] is 107%; in [8] it was 103%; in assay [9] it was 99.5%; in [10], 95.8%; in assay [11], 94.6%; in assay [12], 100%. Besides, the growth in [13] was 132%; in assay [15], 99.8%; in assay [16], 114%; in [18], 117%; in assay [20], 106%; in assay [19], -5.75% (active).
